Screens (PubChem)
Sampled rows, rich in hits. Any-hit rate of the full collection: about 1.5%.
FAK inh – blocks human focal adhesion kinase activity; inhibition, %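 (tested at 7 µM)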; AID 727; biochemical FAK kinase activity assay; actives 0.84% (n = 97,000); in the data active = inhibition above about 19%;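 note: 0% = DMSO and 100% = reference compound high control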
Mac1 fbg inh – CD11b/CD18-fibrinogen binding inhibition; P05107+P11215; K562 CD11b/CD18 adhesion to fibrinogen, ATPlite luminescence; Mn2+ added to activate the integrin; actives 0.54% (n = 93,000); inhibition, % at 10 µM;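 active = primary inhibition of 50% or more at 10 µM, then 40% or more on retest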
MRP-1 activ – activators of MRP-1. AID 799. actives 0.61% (n = 140,000). viability increase, % at 10 µM. H69AR cells + doxorubicin, viability rescue, CellTiter-Glo;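 active = viability gain under doxorubicin at or above a set limit, the compound median plus 3 SD, cut at about 4.7% in these data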;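 note: MRP-1 overexpressing cells given doxorubicin 25 µM after compound pretreatment; 18-22 h compound pretreatment then 72 h with doxorubicin before readout; 0% = doxorubicin-only wells and 100% = vehicle-treated cells without doxorubicin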
MRP reversal – MRP-mediated drug resistance reversal; H69AR cells + 2 uM doxorubicin, CellTiter-Glo, 72 h; actives 0.04% (n = 85,000); differential viability (reversal), % at 10 µM;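 active = viability drop by adding the cancer drug above about 55%, with treated viability meeting a 40% cutoff, limit read from the data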;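 note: viability without doxorubicin minus viability with 2 µM doxorubicin for each compound; larger differential means the compound sensitizes cells more to doxorubicin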
Phagocytosis inh – inhibitors of macrophage phagocytosis; actives 0.07% (n = 110,000); inhibition, % at 5 µM; J774A.1 macrophage IgG-bead phagocytosis, imaging;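 active = inhibition above the mean of the plate negative controls plus 5 SD, cut at about 13% in these data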;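 note: phagocytic index as fraction of beads internalized from green versus red external bead signal; plate controls were DMSO negative control for no effect and cytochalasin-D positive control for full effect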
CD11b adhes enh – enhancers of human CD11b/CD18 binding to fibrinogen | K562 CD11b/CD18 adhesion to fibrinogen, ATPlite luminescence | activation, % at 10 µM | actives 0.07% (n = 93,000) | AID 1499;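 active = 10 µM primary screen giving 50% or more activity, confirmed by 40% or more on retest at that dose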
An asterisk follows results filed as active; [ ] = remark or other dose.

CCC(CC)C(=O)c1c[nH]c(C(=O)NCC2CCCO2)c1 (centres undefined) was read as FAK inh -3, Mac1 fbg inh 1, MRP-1 activ -1 and CD11b adhes enh 4.
`O=C(NNC(=O)C1CC(c2cccnc2)=NO1)Nc1cccc(F)c1` (centres undefined) gave FAK inh -6, Mac1 fbg inh -7, MRP-1 activ -2, Phagocytosis inh 2 and CD11b adhes enh 0.
Cc1nnc(NC(=O)c2sc3ccccc3c2Cl)s1 was read as FAK inh -4, Mac1 fbg inh 70*, MRP-1 activ 0, MRP reversal -3, Phagocytosis inh -1 and CD11b adhes enh -5.
`Cc1ccc(CC2SC(=Nc3ccccc3)N(c3ccccc3)C2=O)cc1` (centres undefined) gave MRP-1 activ 5.7* and Phagocytosis inh -4.
`O=C(COC(=O)C1c2ccccc2Oc2ccccc21)Nc1ccc2c(c1)OCO2` gave FAK inh 1, Mac1 fbg inh -1, MRP-1 activ -1, MRP reversal -5, Phagocytosis inh -1 and CD11b adhes enh 20.
For COc1ccccc1N1CCN(c2ccc([N+](=O)[O-])cc2Cl)CC1 the results were MRP-1 activ -3 and Phagocytosis inh 4.
Screening O=C(Nc1ccn(Cc2c(F)c(F)cc(F)c2F)n1)c1ccc(COc2ccc(Cl)cc2Cl)o1 returned FAK inh 4, Mac1 fbg inh 0, MRP-1 activ 13*, Phagocytosis inh 0 and CD11b adhes enh -2.
`O=C(NC(=S)NC(=O)c1ccccc1F)c1ccccc1F` gave Mac1 fbg inh 7, MRP-1 activ 7.1*, Phagocytosis inh -1 and CD11b adhes enh 0.
N#Cc1ccccc1OCC(=O)Nc1c(C(=O)C2CC2)oc2ccccc12 was read as FAK inh 0, MRP-1 activ -4 and MRP reversal -11.
Screening CCN(CC(=O)NC(C)C)C(=O)c1ccc(Cl)cc1 returned Mac1 fbg inh 16, MRP-1 activ 6.0*, Phagocytosis inh -13 and CD11b adhes enh 2.
`Cn1c(CN2CCCCC2)nc2cc(NC(=O)c3ccccc3)ccc21` gave FAK inh 1, Mac1 fbg inh -16, MRP-1 activ -2, MRP reversal -2, Phagocytosis inh -1 and CD11b adhes enh 3.
For COc1cc2cc(CN(Cc3nnnn3Cc3ccco3)C3CCCCC3)c(=O)[nH]c2cc1OC the results were FAK inh 10, Mac1 fbg inh 13, MRP-1 activ -2, MRP reversal -17, Phagocytosis inh 1 and CD11b adhes enh 2.
`Cc1ccc(O)c(/C=N/NC(=O)c2[nH]ncc2Br)c1` gave MRP-1 activ 4.9* and Phagocytosis inh 6.
Screening O=c1oc2ccc3ccccc3c2cc1-c1nc2ccccc2o1 returned FAK inh 19* and MRP reversal 1.
Screening CC1=C(C(=O)OCC(C)C)C(c2cccc(F)c2)N2C(=O)C(C)SC2=N1 (centres undefined) returned FAK inh 13, Mac1 fbg inh -15, MRP-1 activ 1, MRP reversal -6, Phagocytosis inh -1 and CD11b adhes enh 9.
For Oc1c(C(c2cccs2)N2CCN(c3cccc(Cl)c3)CC2)sc2ncnn12 (centres undefined) the results were Mac1 fbg inh 12, MRP-1 activ 11*, MRP reversal -23, Phagocytosis inh 0 and CD11b adhes enh -4.
CC1CC(C)CN(C(=S)Nc2ccc(SC(F)F)cc2)C1 (centres undefined) was read as Mac1 fbg inh 4, MRP-1 activ 5.0*, Phagocytosis inh -8 and CD11b adhes enh 2.
For CC1CCC/C(=C(\C#N)c2nc(-c3cc4ccccc4oc3=O)cs2)C1 (centres undefined) the results were MRP-1 activ 5.2* and Phagocytosis inh -7.
For Cc1nc(N2CCC(C)CC2)c2c(C)c(C(=O)O)sc2n1 the results were FAK inh -3, Mac1 fbg inh 13, MRP-1 activ -4, MRP reversal -4, Phagocytosis inh -2 and CD11b adhes enh -3.
O=C(CCCc1c[nH]c2ccccc12)N1CCOCC1 was read as FAK inh 0, Mac1 fbg inh -3, MRP-1 activ -1, MRP reversal -1, Phagocytosis inh -1 and CD11b adhes enh 1.
`O=S(=O)(NCCO)c1cccc2cccnc12` gave FAK inh -3, Mac1 fbg inh -9, MRP-1 activ -2, MRP reversal 1, Phagocytosis inh 50*[artifact] and CD11b adhes enh 5.
For C=CCn1c(CNC(=O)CCC)nc2ccccc21 the results were FAK inh 2 and MRP reversal 5.
`COc1cccc2cc(-c3cn4ccc(C)cc4n3)c(=O)oc12` gave FAK inh 19* and MRP reversal 0.
Screening Cc1noc(C(=O)Nc2sc3c(c2C#N)CCC3)c1Cl returned FAK inh -3, Mac1 fbg inh 58*, MRP-1 activ 1, MRP reversal 0, Phagocytosis inh 1 and CD11b adhes enh -5.
Cc1ccc(CNC(=O)c2cnccn2)cc1 was read as MRP-1 activ 0 and Phagocytosis inh -5.
COCCNC(=O)CN(C(=O)CCC(=O)Nc1nccs1)c1ccccc1OC was read as FAK inh 9, Mac1 fbg inh -11, MRP-1 activ 0, MRP reversal -3, Phagocytosis inh -1 and CD11b adhes enh -1.
Screening CC(=O)c1ccc(N2CCN(c3ccc(C(F)(F)F)cn3)CC2)cc1 returned Mac1 fbg inh -5, MRP-1 activ 7.8*, Phagocytosis inh 1 and CD11b adhes enh -4.
`COc1ccc(CCN=C(N)NS(=O)(=O)c2ccc3ccccc3c2)cc1` gave MRP-1 activ 0 and Phagocytosis inh 0.
Screening Cc1ccc(N=Cc2c(O)n(-c3nccs3)c(=O)c3ccccc23)cc1 returned Mac1 fbg inh -3, MRP-1 activ 3, Phagocytosis inh 0 and CD11b adhes enh 4.
For Cc1ccccc1C(=O)O/N=C/c1c(N2CCOCC2)n(C)c2ccccc12 the results were FAK inh -2, Mac1 fbg inh -4, MRP-1 activ -4, Phagocytosis inh 23*[artifact] and CD11b adhes enh 5.
c1csc(-c2nnc(NC3CCCCC3)c3ccccc23)c1 was read as Mac1 fbg inh 18, MRP-1 activ 2, Phagocytosis inh -6 and CD11b adhes enh 3.
Screening O=C(CSCC(=O)N1CCCCC1)Nc1nc(-c2ccc(Cl)s2)cs1 returned FAK inh 4, Mac1 fbg inh 84*, MRP-1 activ -5, MRP reversal -6, Phagocytosis inh -1 and CD11b adhes enh -8.
For O=C1Nc2cccnc2Sc2ccccc21 the results were FAK inh 2, Mac1 fbg inh -20, MRP-1 activ -1, MRP reversal -12, Phagocytosis inh -2 and CD11b adhes enh -4.
